The nature of experiment [1]: small molecules captured by biotinylated probe aFSTL3 – biochemical, small-molecule microarray, fluorescence 635/667, stem cell growth factor project, primary screen (AID 1064).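 Also: measures binding of the biotinylated anti-FSTL3 antibody to printed compounds.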 The following applies: higher = more signal.
Experiment [2] in a line: binders from COS7 lysate, DM2A8 probe, primary screen, torsin A project, cell lysate, small-molecule microarray, fluorescence 635/667 (AID 1065). As to conditions: higher = more signal, COS7 lysate expressing mutant human TOR1A.
Experiment [3] can be described thus: small molecules captured by biotinylated probe aFGF2 – biochemical, small-molecule microarray, fluorescence 635/667, stem cell growth factor project, primary screen (AID 1067).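 Also: measures binding of biotinylated aFGF2 protein to printed compounds on slides; z-score merges feature fluorescence and signal-to-noise across triplicate slides.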 As to conditions: higher = more signal.
A short description of experiment [4]: small molecules captured by biotinylated probe aFGF10 – biochemical, small-molecule microarray, fluorescence 635/667, stem cell growth factor project, primary screen (AID 1071).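 Also: score merges 667 nm spot intensity and signal to noise from triplicate slides.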 As to conditions: higher = more signal.
Experiment [5] has as its target Neurogenic locus notch homolog protein 2 (Homo sapiens) (UniProt Q04721). As to the kind of experiment: small molecules binding Notch2 protein – biochemical, small-molecule microarray, 635 nm fluorescence, stem cell growth factors, primary screen (AID 1073). The following applies: higher = more signal.
Experiment [6] has as its target Pro-neuregulin-1, membrane-bound isoform (Homo sapiens) (UniProt Q02297). As to the kind of experiment: small molecules binding neuregulin-1 protein – biochemical, small-molecule microarray, fluorescence 635/667, psychiatric disease protein project, primary screen (AID 1075).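 Also: score combines 667 nm spot fluorescence with signal to noise.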 The following applies: NRG1 binding, 635 nm fluorescence, higher = more signal.
For experiment [7], the system named is Neuregulin-1 EGF-like domain. As to the kind of experiment: small molecules binding NRG1 EGF domain – biochemical, small-molecule microarray, 635 nm fluorescence, primary screen (AID 1081).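 Also: binding of the protein to compounds printed on small-molecule microarray slides.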 The following applies: higher = more signal.
Experiment [8] in a line: FRG1 expression reporter modulators in myotubes – cell-based, C2C12 myotubes, firefly/Renilla luciferase, luminescence, FRG1 inhibition for FSHD, primary screen (AID 1084). The following applies: FRG1 promoter luciferase, higher = more signal, called active from +8 up or from −8 down.
A short description of experiment [9]: small molecules captured by biotinylated probe aFST – biochemical, small-molecule microarray, fluorescence 635/667, stem cell growth factor project, primary screen (AID 1086).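 Also: score merges 667 nm fluorescence with signal-to-noise of each printed compound spot.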 The following applies: higher = more signal.
Experiment [10] can be described thus: binders of probe aHhip on microarray, primary screen, stem cell growth factor project, biochemical, small-molecule microarray, fluorescence 635/667 (AID 1087).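 Also: score merges spot fluorescence at 667nm with spot signal to noise ratio.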 As to conditions: higher = more signal.
For experiment [11], the system named is PRMT1 (protein arginine N-methyltransferase 1). As to the kind of experiment: small molecules binding arginine methyltransferase PRMT1 – biochemical, small-molecule microarray, 635 nm fluorescence, primary screen (AID 1088).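 Also: binding of Prmt1 protein to compounds spotted on small-molecule microarray slides.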 As to conditions: higher = more signal.
A short description of experiment [12]: growth effects on S. cerevisiae YJM789 – YJM789 clinical isolate, OD600, 24 h, basal, primary screen (AID 1089).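 Also: growth of clinical yeast isolate S. cerevisiae YJM 789 seeded 1000 cells per well; test concentration not given here.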 As to conditions: higher = more signal, called active from +8 up or from −8 down.
Experiment [13] in a line: S. pombe growth modifiers, basal conditions – strain 972, OD600, 24 h, no modulator, primary screen (AID 1090).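 Also: basal condition with compound alone and no growth modifier present; test concentration not given here.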 As to conditions: S. pombe 972 growth, higher = more signal, called active from +8 up or from −8 down.
Experiment [14] is described as follows: budding yeast growth modifiers under rapamycin – strain BY4716, OD600, 96 h, primary screen (AID 1091). Also: test concentration not given here. The following applies: S. cerevisiae BY4716 + rapamycin, higher = more signal, called active from +8 up or from −8 down.
Experiment [15] concerns the target Torsin-1A-interacting protein 2 (Homo sapiens) (UniProt Q8NFQ8). As to the kind of experiment: small molecules binding lysate-expressed LULL1 – cell lysate, human LULL1 lysate, 635/667 nm fluorescence, primary screen (AID 1092).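 Also: probe is lysate of COS7 cells overexpressing human LULL1; score merges per-feature 667 nm fluorescence with signal-to-noise.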 As to conditions: small-molecule microarray, hLULL1 lysate binding, 635 nm fluorescence; higher = more signal.
Experiment [16] is described as follows: optical density change of DRC41 E. coli – strain DRC41, OD650, 24 h, E. coli filamentation project, primary screen (AID 1093).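 Also: MC1000 strain lacking acrAB efflux and sulA so SOS filamentation is blocked; test concentration not given here.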 The following applies: E. coli DRC41 growth, higher = more signal, called active from +8 up or from −8 down.
The nature of experiment [17]: probe aLefty2 binding to arrayed compounds – biochemical, biotinylated probe, 635/667 nm fluorescence, primary screen (AID 1094).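 Also: score merges spot fluorescence near 667 nm with spot signal-to-noise ratio.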 As to conditions: small-molecule microarray, higher = more signal.
Experiment [18] relates to Noggin (protein binding on small-molecule microarray). As to the kind of experiment: small molecules binding Noggin protein – biochemical, 635/667 nm fluorescence, primary screen (AID 1095).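 Also: score merges 667 nm feature fluorescence with signal to noise over triplicate slides.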 As to conditions: 635 nm fluorescence, higher = more signal.
For experiment [19], the target named is Neurogenic locus notch homolog protein 3 (Homo sapiens) (UniProt Q9UM47). As to the kind of experiment: small molecules binding NOTCH3 protein – biochemical, 635/667 nm fluorescence, primary screen (AID 1096). As to conditions: small-molecule microarray, 635 nm fluorescence, higher = more signal.
Sequence of Neurogenic locus notch homolog protein 3 (Homo sapiens) (Q9UM47 whole entry, looked up): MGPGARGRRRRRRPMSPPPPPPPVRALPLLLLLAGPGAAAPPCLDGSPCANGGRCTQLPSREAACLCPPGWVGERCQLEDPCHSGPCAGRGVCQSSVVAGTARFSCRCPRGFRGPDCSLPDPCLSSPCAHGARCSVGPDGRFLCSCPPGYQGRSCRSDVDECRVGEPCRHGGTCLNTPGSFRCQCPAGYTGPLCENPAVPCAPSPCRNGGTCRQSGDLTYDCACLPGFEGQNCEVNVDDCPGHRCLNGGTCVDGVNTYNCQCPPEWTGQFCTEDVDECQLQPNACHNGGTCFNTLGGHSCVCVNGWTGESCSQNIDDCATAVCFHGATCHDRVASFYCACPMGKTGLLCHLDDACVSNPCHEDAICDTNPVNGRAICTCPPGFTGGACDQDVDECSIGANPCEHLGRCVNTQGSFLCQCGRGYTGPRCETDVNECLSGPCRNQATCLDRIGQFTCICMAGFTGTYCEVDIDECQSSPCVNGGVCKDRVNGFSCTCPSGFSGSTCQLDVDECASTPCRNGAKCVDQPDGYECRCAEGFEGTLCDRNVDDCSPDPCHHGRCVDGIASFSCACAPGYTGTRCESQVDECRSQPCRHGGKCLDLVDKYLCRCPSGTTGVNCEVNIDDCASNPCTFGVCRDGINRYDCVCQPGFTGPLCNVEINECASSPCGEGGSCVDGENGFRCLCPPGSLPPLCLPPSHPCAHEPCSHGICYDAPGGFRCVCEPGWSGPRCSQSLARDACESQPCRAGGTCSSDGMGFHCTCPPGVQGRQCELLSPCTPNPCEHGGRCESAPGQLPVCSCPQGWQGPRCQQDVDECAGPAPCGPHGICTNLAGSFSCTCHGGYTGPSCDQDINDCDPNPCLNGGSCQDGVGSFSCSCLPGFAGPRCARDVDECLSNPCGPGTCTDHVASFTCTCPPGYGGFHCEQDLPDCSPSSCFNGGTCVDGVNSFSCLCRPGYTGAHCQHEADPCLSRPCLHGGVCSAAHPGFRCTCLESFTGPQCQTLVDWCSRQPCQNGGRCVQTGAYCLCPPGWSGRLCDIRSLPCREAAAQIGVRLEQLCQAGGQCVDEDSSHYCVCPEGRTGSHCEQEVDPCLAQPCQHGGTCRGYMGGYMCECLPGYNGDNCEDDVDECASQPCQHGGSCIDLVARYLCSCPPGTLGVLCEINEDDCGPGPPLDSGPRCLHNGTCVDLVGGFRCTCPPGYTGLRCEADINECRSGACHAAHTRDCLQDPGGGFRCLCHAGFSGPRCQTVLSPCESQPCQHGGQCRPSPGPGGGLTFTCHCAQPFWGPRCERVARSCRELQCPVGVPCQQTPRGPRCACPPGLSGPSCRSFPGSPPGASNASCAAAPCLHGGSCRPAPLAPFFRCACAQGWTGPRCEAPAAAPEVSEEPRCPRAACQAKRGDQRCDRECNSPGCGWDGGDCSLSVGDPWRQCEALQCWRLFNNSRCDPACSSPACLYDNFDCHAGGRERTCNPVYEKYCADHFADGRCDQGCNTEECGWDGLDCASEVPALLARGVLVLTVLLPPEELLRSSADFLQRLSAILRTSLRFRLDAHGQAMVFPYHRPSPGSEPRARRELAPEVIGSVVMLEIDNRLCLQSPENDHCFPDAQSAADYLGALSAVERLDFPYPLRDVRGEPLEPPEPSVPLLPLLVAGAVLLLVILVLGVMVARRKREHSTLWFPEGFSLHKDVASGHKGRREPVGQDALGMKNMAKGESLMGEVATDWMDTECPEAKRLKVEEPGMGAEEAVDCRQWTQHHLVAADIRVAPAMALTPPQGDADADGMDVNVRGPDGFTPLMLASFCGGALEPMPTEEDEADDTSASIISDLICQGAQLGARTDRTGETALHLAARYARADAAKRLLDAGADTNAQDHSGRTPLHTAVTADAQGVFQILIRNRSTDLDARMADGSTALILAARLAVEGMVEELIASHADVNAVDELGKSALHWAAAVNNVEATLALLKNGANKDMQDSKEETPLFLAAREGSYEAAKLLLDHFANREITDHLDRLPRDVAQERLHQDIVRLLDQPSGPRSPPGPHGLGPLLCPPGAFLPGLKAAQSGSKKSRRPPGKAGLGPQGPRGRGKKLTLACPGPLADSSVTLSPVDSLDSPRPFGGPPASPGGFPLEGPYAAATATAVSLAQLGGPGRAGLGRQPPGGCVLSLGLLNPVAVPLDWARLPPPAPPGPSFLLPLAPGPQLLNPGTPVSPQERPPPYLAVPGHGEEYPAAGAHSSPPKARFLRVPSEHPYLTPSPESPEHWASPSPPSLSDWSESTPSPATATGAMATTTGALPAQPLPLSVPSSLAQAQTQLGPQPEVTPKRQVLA
Experiment [20] in a line: probe aEGFR binding to arrayed compounds – biochemical, biotinylated probe, 635/667 nm fluorescence, primary screen (AID 1097).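 Also: probe is a biotinylated anti-EGFR antibody binding compounds printed on slides; score combines fluorescence near 667 nm and signal to noise of each spot.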 The following applies: small-molecule microarray, higher = more signal.

Activity calls are given as the source filed them.

Sequence of Pro-neuregulin-1, membrane-bound isoform (Homo sapiens) (Q02297 whole entry, looked up, the tested form may be a part, canonical isoform): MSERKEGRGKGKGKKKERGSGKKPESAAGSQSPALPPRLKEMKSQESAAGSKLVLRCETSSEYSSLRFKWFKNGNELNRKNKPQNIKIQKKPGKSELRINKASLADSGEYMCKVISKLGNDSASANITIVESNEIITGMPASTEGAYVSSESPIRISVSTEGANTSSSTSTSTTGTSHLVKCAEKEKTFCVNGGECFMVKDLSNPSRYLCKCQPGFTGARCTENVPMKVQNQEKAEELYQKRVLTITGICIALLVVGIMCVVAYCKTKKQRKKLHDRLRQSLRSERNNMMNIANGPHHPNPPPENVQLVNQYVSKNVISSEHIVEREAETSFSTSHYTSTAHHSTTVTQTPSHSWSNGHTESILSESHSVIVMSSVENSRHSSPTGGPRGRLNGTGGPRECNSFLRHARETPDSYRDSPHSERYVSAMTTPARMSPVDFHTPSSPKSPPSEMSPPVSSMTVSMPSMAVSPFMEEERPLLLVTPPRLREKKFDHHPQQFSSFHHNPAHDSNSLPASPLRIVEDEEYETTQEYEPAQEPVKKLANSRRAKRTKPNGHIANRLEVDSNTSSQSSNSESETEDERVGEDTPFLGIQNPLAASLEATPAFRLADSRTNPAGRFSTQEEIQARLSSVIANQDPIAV
Sequence of Torsin-1A-interacting protein 2 (Homo sapiens) (Q8NFQ8 whole entry, looked up): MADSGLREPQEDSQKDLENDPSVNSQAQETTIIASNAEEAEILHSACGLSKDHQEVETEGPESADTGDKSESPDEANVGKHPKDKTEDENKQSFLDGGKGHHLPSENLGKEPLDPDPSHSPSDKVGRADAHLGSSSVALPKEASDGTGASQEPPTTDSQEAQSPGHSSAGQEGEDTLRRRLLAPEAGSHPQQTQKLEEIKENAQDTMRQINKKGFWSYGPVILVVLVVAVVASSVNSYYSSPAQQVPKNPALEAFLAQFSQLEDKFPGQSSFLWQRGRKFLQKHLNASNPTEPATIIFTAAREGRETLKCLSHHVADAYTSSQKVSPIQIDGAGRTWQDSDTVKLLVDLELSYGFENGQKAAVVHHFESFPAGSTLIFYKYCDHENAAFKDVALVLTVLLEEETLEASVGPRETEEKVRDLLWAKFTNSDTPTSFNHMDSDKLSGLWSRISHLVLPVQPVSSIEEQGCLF

As for `O=[N+]([O-])c1ccc(C[n+]2ccc(CCCO)cc2)o1`, the composite z-score in experiment [1] was 0.138; in experiment [2], 0.218; in experiment [3] it was 0.0609; in [4] it was 0.758; in experiment [5], 1.53; in experiment [6], 0.856. For the same compound, the composite z-score was determined as 1.29 in experiment [7]; 0.181 in [9]; 0.251 in experiment [10]; 0.464 in [11]; 2.46 in experiment [15]; 0.24 in experiment [17]. Further, the composite z-score in experiment [18] amounted to 1.73; in experiment [19], 1.07; in experiment [20], 0.296. Further, the z-score in [8] is 0.472 (inactive); in experiment [12], 0.593 (inactive); in [13] it was -12.9 (active); in [14] it was -0.302 (inactive); in [16], -2.76 (inactive).

For `O=c1cccc(-c2ccccc2)o1`, the composite z-score in experiment [1] was -0.0048; in [2] it was -0.313; in experiment [3], -0.0996; in experiment [4], 0.062; in experiment [5], 0.197; in experiment [6] it was -0.356. Moreover, the composite z-score is 0.811 in [7]; -0.0103 in experiment [9]; 0.113 in [10]; -0.159 in experiment [11]; -0.568 in [15]; -0.18 in experiment [17]. In addition, the composite z-score in experiment [18] was -0.124; in [19] it was -0.435; in experiment [20], -0.136. Also, the z-score in [8] was 2.03 (inactive); in [12] it was -1.42 (inactive); in [13], -3.79 (inactive); in [14], -0.482 (inactive); in experiment [16], -0.528 (inactive).

With `C=C(CCCC)/C(=C/C[C@@H](OC(=O)c1ccncc1)c1ccc(CO)o1)c1cc(C(=O)OC)ccc1OC`, the composite z-score is -0.489 in experiment [1]; 1.44 in [2]; -0.0887 in [3]; 0.318 in experiment [4]; 0.738 in [5]; 1.52 in experiment [6]. Besides, the composite z-score in experiment [7] is 1.27; in experiment [9], 0.448; in experiment [10], 0.0722; in experiment [11] it was 1.45; in experiment [15], 2.3; in [17], -0.101. The composite z-score in [18] came to 0.752; in experiment [19], 1.07; in [20] it was 0.107. Also, the z-score was -0.986 (inactive) in [8]; -0.169 (inactive) in experiment [12]; -1.75 (inactive) in experiment [13]; -0.331 (inactive) in experiment [14]; 0.635 (inactive) in experiment [16].

Take `CN1C(=O)C2C(C1=O)C1C=C(c3ccc(CO)cc3)C2C(C2CC2)N1Cc1cc2c(cc1Br)OCO2` (stereo not given): the composite z-score in experiment [1] is -0.0526; in [2] it was 1.44; in experiment [3], -0.0171; in experiment [4] it was 0.561; in experiment [5] it was 1.61; in experiment [6], 1.46. The composite z-score in [7] was 1.24; in [9] it was 0.917; in [10] it was -0.127; in experiment [11], 1.53; in experiment [15], 3.49; in experiment [17], 0.313. Besides, the composite z-score was determined as 0.268 in experiment [18], 1.09 in [19] and 0.035 in experiment [20]. Also, the z-score in [8] was -4.12 (inactive); in experiment [12] it was -3.93 (inactive); in experiment [13], -6.09 (inactive); in experiment [14] it was 0.385 (inactive); in [16], -0.911 (inactive).

As to `O=C1O[C@@H](c2ccccc2)[C@@H](c2ccccc2)N2[C@@H](c3ccccc3OCCO)[C@]3(C(=O)Nc4ccc(C#CC5(O)CCCCCC5)cc43)[C@@H](C(=O)NC[C@H](O)c3ccccc3)[C@H]12`, the composite z-score came to 1.99 in experiment [1]; 0.142 in experiment [2]; 0.0924 in experiment [3]; 1.03 in [4]; 0.81 in experiment [5]; 1.75 in experiment [6]. The composite z-score in experiment [7] came to 1.24; in experiment [9], 1.74; in experiment [10] it was 0.0145; in experiment [11], 1.55; in [15], 3.08; in [17], 0.161. Further, the composite z-score in [18] stood at 1.69; in [19], 1.05; in experiment [20], 0.146. The z-score in experiment [8] is -1.2 (inactive); in experiment [12], 1.77 (inactive); in experiment [13], 1.16 (inactive); in experiment [14], 4.86 (inactive); in experiment [16] it was -0.371 (inactive).

Source of the values: PubChem BioAssay.
